Growth data for 8 compounds are collected here from PubChem BioAssay (NCI).

Some test systems named below: NCI-H226 lung; NCI-H322M lung; HOP-62 NSCLC; NCI-H460 lung; HOP-92 NSCLC; NCI-H522 lung; A549/ATCC NSCLC; 786-0 renal; COLO 205 colon; DU-145 prostate; K-562 leukemia; MALME-3M melanoma; MDA-MB-231 breast; SF-268 CNS; SF-295 CNS; SF-539 CNS; UACC-257 melanoma; M14 melanoma; RXF 393 renal.
What all share (assay): NCI-60 one-dose screen, 48 h (100 = growth as untreated, 0 = no growth, -100 = all killed)
Details in all cases: 10 µM unless noted

This is part of a sample that, as a whole, favours compounds with a hit. Of some 83,000 tested, about 20% had one in any assay.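 Each cell line was grown in a 96-well plate and treated with one concentration of compound for 48 hours. Values below 10 were considered active.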 Unmarked numbers belong to inactive results. Calls of active or inactive are those of the source.

As to `O=C(/C=C\c1ccc(OCCCCCC[P+](c2ccccc2)(c2ccccc2)c2ccccc2)cc1)c1ccc2c(c1)OCCO2`, the growth was -0.25% (active) with NCI-H226 lung; 22.3% with NCI-H322M lung; -21.8% (active) in the experiment with HOP-62 NSCLC; -12.4% (active) with NCI-H460 lung; -29.2% (active) in the experiment on HOP-92 NSCLC; -6.94% (active) in the experiment with NCI-H522 lung. Besides, the growth in the experiment on A549/ATCC NSCLC was 12.1%; with 786-0 renal it was 5.76% (active); with COLO 205 colon it was -58.6% (active); with DU-145 prostate, 6.93% (active); with K-562 leukemia, 2.43% (active); in the experiment on MALME-3M melanoma, -15.3% (active). For the same compound, the growth was 2.28% (active) in the experiment with MDA-MB-231 breast; -4.06% (active) with SF-268 CNS; -17.4% (active) in the experiment with SF-295 CNS; 3.93% (active) in the experiment with SF-539 CNS; -5.23% (active) with UACC-257 melanoma; -3.09% (active) in the experiment with M14 melanoma.
`CCN1C(=O)/C(=c2\sc3n(c2=O)NC2C(N=3)N(CC)C(=O)N2CC)c2ccccc21` (configuration not stated): the growth in the experiment with NCI-H226 lung is 102%; with NCI-H322M lung, 47%; in the experiment on HOP-62 NSCLC, 43.1%; in the experiment on NCI-H460 lung it was 18%; in the experiment on HOP-92 NSCLC it was 21.6%; in the experiment with NCI-H522 lung, 15%. For the same compound, the growth was 38.9% with A549/ATCC NSCLC; 38.2% with 786-0 renal; 14.8% in the experiment on COLO 205 colon; 17.8% in the experiment with DU-145 prostate; 10.2% in the experiment on K-562 leukemia; 36.7% in the experiment on MALME-3M melanoma. In addition, the growth in the experiment on MDA-MB-231 breast was 19.9%; with SF-268 CNS it was 63.9%; with SF-295 CNS, 16.4%; in the experiment with SF-539 CNS, -18.6% (active); with UACC-257 melanoma, 82.5%; in the experiment with M14 melanoma, 38%.
Take `COc1ccncc1C#Cc1cncc(C(=O)Nc2ccc(CN3CCN(C)CC3)c(C(F)(F)F)c2)c1`: the growth was 3.6% (active) with NCI-H226 lung; 37.3% with NCI-H322M lung; 38.9% in the experiment on HOP-62 NSCLC; 8.17% (active) in the experiment on NCI-H460 lung; -2.19% (active) in the experiment on HOP-92 NSCLC; 30.9% in the experiment with NCI-H522 lung. The growth in the experiment with A549/ATCC NSCLC is 36.9%; in the experiment on 786-0 renal it was 46.9%; in the experiment on COLO 205 colon, 4.09% (active); with DU-145 prostate, 35.4%; in the experiment with K-562 leukemia, 5.84% (active); in the experiment on MALME-3M melanoma it was -28% (active). Further, the growth is 9.91% (active) in the experiment on MDA-MB-231 breast; 39.8% in the experiment on SF-268 CNS; 49.7% in the experiment with SF-295 CNS; 1.56% (active) in the experiment on SF-539 CNS; 46.5% in the experiment on UACC-257 melanoma.
Take `O=C(CSc1nc2sc3c(c2c(=O)n1Cc1ccccc1)CCCC3)N1CCN(c2ccccc2)CC1`: the growth in the experiment on NCI-H226 lung is 94.6%; in the experiment on NCI-H322M lung, 89.4%; with HOP-62 NSCLC, 88.3%; in the experiment on NCI-H460 lung, 103%; with HOP-92 NSCLC, 103%; in the experiment on NCI-H522 lung it was 81.1%. For the same compound, the growth was 73% in the experiment on A549/ATCC NSCLC; 103% in the experiment with 786-0 renal; 112% in the experiment on COLO 205 colon; 103% in the experiment on DU-145 prostate; 99.4% in the experiment with K-562 leukemia; 109% with MALME-3M melanoma. Besides, the growth in the experiment on MDA-MB-231 breast is 101%; with RXF 393 renal, 105%; in the experiment with SF-268 CNS, 93.9%; in the experiment on SF-295 CNS, 101%; with SF-539 CNS, 103%; in the experiment on UACC-257 melanoma, 85.7%. Moreover, the growth in the experiment with M14 melanoma was 97.2%.
Consider `CCCCCCCCOC(=O)c1ccc(O)c(OC)c1`, for which the growth is 88.5% in the experiment with NCI-H226 lung; 86.9% in the experiment on NCI-H322M lung; 99.3% with HOP-62 NSCLC; 104% in the experiment with NCI-H460 lung; 84.9% in the experiment on HOP-92 NSCLC; 73% with NCI-H522 lung. Also, the growth with A549/ATCC NSCLC was 89.6%; in the experiment on 786-0 renal it was 106%; with COLO 205 colon, 114%; in the experiment with DU-145 prostate it was 104%; in the experiment with K-562 leukemia, 116%; in the experiment on MALME-3M melanoma, 99.7%. Besides, the growth was 85% in the experiment with MDA-MB-231 breast; 100% in the experiment on RXF 393 renal; 83.8% with SF-268 CNS; 98.7% in the experiment with SF-295 CNS; 92.6% in the experiment on SF-539 CNS; 86.6% with UACC-257 melanoma. Besides, the growth in the experiment with M14 melanoma was 106%.
For the compound `CN1CCN(c2cnc(C(=O)Nc3cc(F)cc4cccnc34)cn2)CC1`, the growth was 90.1% in the experiment on NCI-H226 lung; 83.9% in the experiment with NCI-H322M lung; 98.6% in the experiment on HOP-62 NSCLC; 103% with NCI-H460 lung; 79.1% with HOP-92 NSCLC; 22% in the experiment on NCI-H522 lung. Also, the growth with A549/ATCC NSCLC is 92.4%; in the experiment on 786-0 renal, 56%; in the experiment on COLO 205 colon, 21.2%; with DU-145 prostate, 72.3%; with K-562 leukemia, 16.9%; in the experiment on MALME-3M melanoma, 42.2%. Further, the growth with MDA-MB-231 breast was 33.4%; in the experiment with SF-268 CNS it was 93.7%; in the experiment with SF-295 CNS it was 94.3%; in the experiment on SF-539 CNS it was 71.8%; with UACC-257 melanoma, 44.8%; in the experiment with M14 melanoma, 51.4%.
Consider `O=S(=O)(O)c1cc(O)c2c(N=Nc3ccc(Nc4ccccc4)c4c(S(=O)(=O)O)cccc34)cc(S(=O)(=O)O)cc2c1`, for which the growth in the experiment on NCI-H226 lung is 101%; with NCI-H322M lung, 120%; in the experiment on HOP-62 NSCLC, 100%; with NCI-H460 lung, 105%; in the experiment with HOP-92 NSCLC, 101%; with NCI-H522 lung, 93.5%. Also, the growth with A549/ATCC NSCLC is 101%; with 786-0 renal it was 102%; in the experiment on COLO 205 colon, 97.9%; in the experiment on DU-145 prostate, 107%; in the experiment on K-562 leukemia, 112%; with MALME-3M melanoma it was 130%. Besides, the growth was 102% in the experiment with MDA-MB-231 breast; 109% in the experiment on RXF 393 renal; 101% with SF-268 CNS; 105% in the experiment on SF-295 CNS; 96.2% with SF-539 CNS; 95.6% with UACC-257 melanoma. The growth in the experiment on M14 melanoma is 103%.
Take `CN(C)c1ccc(-c2c(C#N)c(N)n3nc(N)c(C#N)c3c2C#N)cc1`: the growth with NCI-H226 lung was 86%; with NCI-H322M lung it was 82%; in the experiment with HOP-62 NSCLC it was 57.8%; in the experiment with NCI-H460 lung it was 70.1%; in the experiment with HOP-92 NSCLC, 60.1%; in the experiment on NCI-H522 lung it was 82.7%. Further, the growth was 73.6% in the experiment with A549/ATCC NSCLC; 93.1% with 786-0 renal; 75.4% with COLO 205 colon; 67.1% in the experiment with DU-145 prostate; 109% in the experiment on K-562 leukemia; 116% with MALME-3M melanoma. Further, the growth with MDA-MB-231 breast is 43.2%; with RXF 393 renal, 65.5%; with SF-268 CNS, 77%; in the experiment with SF-295 CNS, 104%; in the experiment with SF-539 CNS it was 78.2%; in the experiment with UACC-257 melanoma, 113%. The growth in the experiment with M14 melanoma was 69.1%.
